# Measurements: paper PMC7862700, “An all-to-all approach to the identification of sequence-specific readers for epigenetic DNA modifications on cytosine”
# What was measured:
# Experiment in all cases: DAPPL (digital affinity profiling via proximity ligation, sequencing); 10 mM Tris-HCl pH 7.5, 50 mM NaCl, 1 mM DTT, 4% glycerol, room temperature, 30 min; GST-TFs on glutathione beads, 16-mer random dsDNA library, 0.1% formaldehyde crosslink after washing; high values mean tight binding
# FLI1 = molecular target: T1, FLI1 (Homo sapiens, UniProt Q01543 1-452); details: protein: recombinant; tags: N-terminal GST; dsDNA, one strand shown
# T1 sequence: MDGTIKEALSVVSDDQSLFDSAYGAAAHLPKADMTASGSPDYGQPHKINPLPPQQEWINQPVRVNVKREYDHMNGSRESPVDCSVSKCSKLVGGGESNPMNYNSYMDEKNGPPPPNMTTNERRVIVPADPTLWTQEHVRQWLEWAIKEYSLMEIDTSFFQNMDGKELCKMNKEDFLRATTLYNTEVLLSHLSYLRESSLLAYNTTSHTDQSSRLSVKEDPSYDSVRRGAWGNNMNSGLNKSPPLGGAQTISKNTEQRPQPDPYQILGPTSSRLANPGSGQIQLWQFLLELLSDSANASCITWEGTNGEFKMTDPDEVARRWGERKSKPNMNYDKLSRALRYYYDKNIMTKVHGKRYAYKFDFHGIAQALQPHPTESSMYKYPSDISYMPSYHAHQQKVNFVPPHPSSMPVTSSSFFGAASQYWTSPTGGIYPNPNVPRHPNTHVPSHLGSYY
# In short: (§1)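 Pools of DNA-barcoded human transcription factors, expressed in yeast as GST fusions on glutathione beads and combined with a tag-only sample, were incubated with 200 nmole of a 16-mer random double-stranded DNA library. Incubation took 30 min at room temperature in Tris/NaCl/DTT/glycerol buffer and was followed by washing, 0.1% formaldehyde crosslinking, proximity ligation (BsaI/T4 ligase, 1 h, 37 °C), PCR amplification and sequencing on an Illumina NextSeq500. Binding signal is the ratio of a hexamer's read frequency for a factor to its frequency for the tag-only sample.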
# ELK1 = molecular target: T2, ELK1 (Homo sapiens, UniProt P19419 1-428); details: protein: recombinant; tags: N-terminal GST; dsDNA, one strand shown
# T2 sequence: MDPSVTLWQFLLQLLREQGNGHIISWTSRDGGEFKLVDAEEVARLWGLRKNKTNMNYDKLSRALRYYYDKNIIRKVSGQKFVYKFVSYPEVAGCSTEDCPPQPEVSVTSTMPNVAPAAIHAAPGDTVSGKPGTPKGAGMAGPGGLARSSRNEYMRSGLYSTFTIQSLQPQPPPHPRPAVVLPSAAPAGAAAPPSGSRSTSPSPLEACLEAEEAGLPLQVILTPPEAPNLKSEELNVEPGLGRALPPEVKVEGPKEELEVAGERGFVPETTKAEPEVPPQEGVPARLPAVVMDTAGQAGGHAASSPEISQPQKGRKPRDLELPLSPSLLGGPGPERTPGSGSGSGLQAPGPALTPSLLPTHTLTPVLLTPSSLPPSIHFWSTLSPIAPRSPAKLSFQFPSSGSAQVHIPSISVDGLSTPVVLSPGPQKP
# In short: as §1
# GABPA = molecular target: T3, GABPA (Homo sapiens, UniProt Q06546 1-454); details: protein: recombinant; tags: N-terminal GST; dsDNA, one strand shown
# T3 sequence: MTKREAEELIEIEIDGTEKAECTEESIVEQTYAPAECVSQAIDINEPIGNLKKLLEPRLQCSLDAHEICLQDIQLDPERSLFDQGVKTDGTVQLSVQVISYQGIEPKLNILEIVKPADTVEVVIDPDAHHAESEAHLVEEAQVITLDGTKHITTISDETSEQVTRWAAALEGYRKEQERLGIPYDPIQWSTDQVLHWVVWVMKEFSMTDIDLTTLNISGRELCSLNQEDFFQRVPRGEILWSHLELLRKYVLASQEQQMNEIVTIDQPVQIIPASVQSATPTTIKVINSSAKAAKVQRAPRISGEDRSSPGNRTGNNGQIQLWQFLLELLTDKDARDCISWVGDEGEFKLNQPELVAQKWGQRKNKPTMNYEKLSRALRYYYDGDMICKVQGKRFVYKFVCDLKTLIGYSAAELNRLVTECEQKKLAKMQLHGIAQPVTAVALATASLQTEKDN
# In short: as §1
# ERG = molecular target: T4, ERG (Homo sapiens, UniProt P11308 1-479); details: protein: recombinant; tags: N-terminal GST; dsDNA, one strand shown
# T4 sequence: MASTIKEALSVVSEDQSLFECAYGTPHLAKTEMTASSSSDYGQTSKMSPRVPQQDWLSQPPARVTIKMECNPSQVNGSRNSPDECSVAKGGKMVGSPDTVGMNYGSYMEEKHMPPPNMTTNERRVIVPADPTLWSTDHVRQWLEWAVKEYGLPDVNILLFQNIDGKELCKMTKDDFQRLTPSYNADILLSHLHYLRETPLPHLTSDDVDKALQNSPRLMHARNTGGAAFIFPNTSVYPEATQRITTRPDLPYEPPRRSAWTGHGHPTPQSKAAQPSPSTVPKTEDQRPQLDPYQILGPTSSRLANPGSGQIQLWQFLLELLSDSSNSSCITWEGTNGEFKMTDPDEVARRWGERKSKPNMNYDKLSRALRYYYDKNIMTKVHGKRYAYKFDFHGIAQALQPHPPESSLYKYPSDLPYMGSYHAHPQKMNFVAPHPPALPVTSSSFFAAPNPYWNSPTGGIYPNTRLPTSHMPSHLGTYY
# In short: as §1
# ELF1 = ELF1 (Homo sapiens, UniProt P32519 1-619); details: protein: recombinant; tags: N-terminal GST; dsDNA, one strand shown
# In short: as §1
# EHF = molecular target: T5, EHF (Homo sapiens, UniProt Q9NZC4 1-300); details: protein: recombinant; tags: N-terminal GST; dsDNA, one strand shown
# T5 sequence: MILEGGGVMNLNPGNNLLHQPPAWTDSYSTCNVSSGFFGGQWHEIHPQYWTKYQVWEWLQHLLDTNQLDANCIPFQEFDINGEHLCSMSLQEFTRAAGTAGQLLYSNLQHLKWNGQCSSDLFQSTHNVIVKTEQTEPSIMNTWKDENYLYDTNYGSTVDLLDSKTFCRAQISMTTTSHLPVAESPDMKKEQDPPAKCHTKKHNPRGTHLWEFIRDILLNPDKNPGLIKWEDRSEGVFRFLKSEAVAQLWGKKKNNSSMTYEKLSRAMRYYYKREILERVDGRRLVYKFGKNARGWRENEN
# In short: as §1
# SPI1 = SPI1 (Homo sapiens, UniProt P17947 1-270); details: protein: recombinant; tags: N-terminal GST; dsDNA, one strand shown
# In short: as §1
# SPIB = SPIB (Homo sapiens, UniProt Q01892 1-262); details: protein: recombinant; tags: N-terminal GST; dsDNA, one strand shown
# In short: as §1
# ELK3 = molecular target: T6, ELK3 (Homo sapiens, UniProt P41970 1-407); details: protein: recombinant; tags: N-terminal GST; dsDNA, one strand shown
# T6 sequence: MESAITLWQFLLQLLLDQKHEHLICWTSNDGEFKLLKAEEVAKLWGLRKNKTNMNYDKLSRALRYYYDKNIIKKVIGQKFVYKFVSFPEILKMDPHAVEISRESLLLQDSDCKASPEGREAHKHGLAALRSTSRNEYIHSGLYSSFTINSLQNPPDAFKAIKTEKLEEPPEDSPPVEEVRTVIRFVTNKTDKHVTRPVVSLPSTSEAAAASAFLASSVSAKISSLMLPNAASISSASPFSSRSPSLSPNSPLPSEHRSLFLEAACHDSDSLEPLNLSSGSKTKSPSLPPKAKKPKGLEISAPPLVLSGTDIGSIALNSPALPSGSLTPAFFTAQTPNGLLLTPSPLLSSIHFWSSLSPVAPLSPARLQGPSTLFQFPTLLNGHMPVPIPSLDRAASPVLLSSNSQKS
# In short: as §1
# FEV = molecular target: T7, FEV (Homo sapiens, UniProt Q99581 1-238); details: protein: recombinant; tags: N-terminal GST; dsDNA, one strand shown
# T7 sequence: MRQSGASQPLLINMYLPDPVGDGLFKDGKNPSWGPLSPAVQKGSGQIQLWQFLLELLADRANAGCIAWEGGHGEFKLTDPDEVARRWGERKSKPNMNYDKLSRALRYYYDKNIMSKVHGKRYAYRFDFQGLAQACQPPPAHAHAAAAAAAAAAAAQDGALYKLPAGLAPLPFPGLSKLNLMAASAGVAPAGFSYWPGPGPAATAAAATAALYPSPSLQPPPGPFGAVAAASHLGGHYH
# In short: as §1
# ETV5 = ETV5 (Homo sapiens, UniProt P41161 1-510); details: protein: recombinant; tags: N-terminal GST; dsDNA, one strand shown
# In short: as §1
# HSF1 = HSF1 (Homo sapiens, UniProt Q00613 1-529); details: protein: recombinant; tags: N-terminal GST; chain copies: 3; dsDNA, one strand shown
# In short: as §1
# SPIC = molecular target: T8, SPIC (Homo sapiens, UniProt Q8N5J4 1-248); details: protein: recombinant; tags: N-terminal GST; dsDNA, one strand shown
# T8 sequence: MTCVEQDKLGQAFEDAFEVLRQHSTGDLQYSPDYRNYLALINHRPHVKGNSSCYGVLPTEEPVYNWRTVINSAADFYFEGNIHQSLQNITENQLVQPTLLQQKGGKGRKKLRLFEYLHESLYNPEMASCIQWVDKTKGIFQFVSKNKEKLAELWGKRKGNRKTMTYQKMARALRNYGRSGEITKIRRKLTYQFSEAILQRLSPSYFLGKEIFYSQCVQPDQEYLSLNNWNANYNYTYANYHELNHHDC
# In short: as §1
# ELF4 = ELF4 (Homo sapiens, UniProt Q99607 1-663); details: protein: recombinant; tags: N-terminal GST; dsDNA, one strand shown
# In short: as §1
# ELK4 = molecular target: T9, ELK4 (Homo sapiens, UniProt P28324-2 1-405); details: protein: recombinant; tags: N-terminal GST; dsDNA, one strand shown
# T9 sequence: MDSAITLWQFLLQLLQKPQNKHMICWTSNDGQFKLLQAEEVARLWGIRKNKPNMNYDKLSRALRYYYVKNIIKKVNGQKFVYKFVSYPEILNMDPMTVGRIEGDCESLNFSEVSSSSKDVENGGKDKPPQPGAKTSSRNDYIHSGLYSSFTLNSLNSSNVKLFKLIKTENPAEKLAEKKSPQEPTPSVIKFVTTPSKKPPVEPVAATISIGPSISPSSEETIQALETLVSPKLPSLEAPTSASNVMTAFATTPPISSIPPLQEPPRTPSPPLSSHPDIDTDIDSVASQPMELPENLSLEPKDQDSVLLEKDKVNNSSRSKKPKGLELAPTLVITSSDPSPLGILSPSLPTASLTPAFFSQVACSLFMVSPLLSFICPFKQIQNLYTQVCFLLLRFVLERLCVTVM
# In short: as §1
# ETV2 = molecular target: T10, ETV2 (Homo sapiens, UniProt O00321 1-342); details: protein: recombinant; tags: N-terminal GST; dsDNA, one strand shown
# T10 sequence: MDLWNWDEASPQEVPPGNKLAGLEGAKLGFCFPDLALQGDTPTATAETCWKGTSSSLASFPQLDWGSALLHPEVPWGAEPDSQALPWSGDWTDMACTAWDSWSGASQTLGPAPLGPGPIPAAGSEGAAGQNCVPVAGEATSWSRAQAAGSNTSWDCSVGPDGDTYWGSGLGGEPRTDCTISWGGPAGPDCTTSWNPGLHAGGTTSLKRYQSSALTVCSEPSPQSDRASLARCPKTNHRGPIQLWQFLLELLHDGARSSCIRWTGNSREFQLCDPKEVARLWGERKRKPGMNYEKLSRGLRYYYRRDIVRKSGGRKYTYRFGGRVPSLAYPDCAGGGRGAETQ
# In short: as §1
# ELF3 = molecular target: T11, ELF3 (Homo sapiens, UniProt P78545 1-371); details: protein: recombinant; tags: N-terminal GST; dsDNA, one strand shown
# T11 sequence: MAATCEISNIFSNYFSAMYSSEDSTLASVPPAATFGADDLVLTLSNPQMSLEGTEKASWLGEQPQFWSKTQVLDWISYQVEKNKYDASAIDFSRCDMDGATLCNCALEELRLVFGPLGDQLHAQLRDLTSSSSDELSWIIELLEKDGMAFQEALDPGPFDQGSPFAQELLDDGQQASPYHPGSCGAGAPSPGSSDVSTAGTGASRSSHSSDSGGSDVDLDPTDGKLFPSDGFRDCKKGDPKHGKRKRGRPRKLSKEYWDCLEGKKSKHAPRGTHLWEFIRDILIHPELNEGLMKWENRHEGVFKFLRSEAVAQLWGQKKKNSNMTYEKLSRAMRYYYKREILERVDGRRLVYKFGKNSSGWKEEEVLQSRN
# In short: as §1
# CRX = CRX (Homo sapiens, UniProt O43186 1-299); details: protein: recombinant; tags: N-terminal GST; dsDNA, one strand shown
# In short: as §1
# ETV1 = ETV1 (Homo sapiens, UniProt P50549 1-477); details: protein: recombinant; tags: N-terminal GST; dsDNA, one strand shown
# In short: as §1
# Chain of SPIB (Q01892 whole entry): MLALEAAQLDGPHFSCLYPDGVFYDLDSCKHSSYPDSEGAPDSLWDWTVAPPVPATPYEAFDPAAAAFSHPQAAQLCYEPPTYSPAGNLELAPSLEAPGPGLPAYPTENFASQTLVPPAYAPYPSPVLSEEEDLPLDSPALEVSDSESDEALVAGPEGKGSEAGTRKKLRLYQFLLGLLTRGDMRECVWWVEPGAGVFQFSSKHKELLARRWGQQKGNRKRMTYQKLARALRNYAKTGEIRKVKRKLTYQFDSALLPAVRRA
# Chain of HSF1 (Q00613 whole entry): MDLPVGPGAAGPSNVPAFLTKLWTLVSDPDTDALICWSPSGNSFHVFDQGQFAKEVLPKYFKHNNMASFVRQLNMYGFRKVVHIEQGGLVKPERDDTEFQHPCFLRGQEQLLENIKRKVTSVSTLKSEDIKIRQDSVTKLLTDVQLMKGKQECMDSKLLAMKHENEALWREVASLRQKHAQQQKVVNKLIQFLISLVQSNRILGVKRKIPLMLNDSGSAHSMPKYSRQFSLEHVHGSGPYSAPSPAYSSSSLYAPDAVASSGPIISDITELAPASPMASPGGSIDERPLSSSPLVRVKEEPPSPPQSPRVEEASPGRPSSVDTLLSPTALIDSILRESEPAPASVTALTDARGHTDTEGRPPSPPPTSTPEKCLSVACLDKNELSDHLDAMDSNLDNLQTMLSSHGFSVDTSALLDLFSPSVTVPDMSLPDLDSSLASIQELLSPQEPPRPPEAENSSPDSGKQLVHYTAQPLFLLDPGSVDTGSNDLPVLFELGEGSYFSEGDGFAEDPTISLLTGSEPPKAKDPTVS
# Chain of CRX (O43186 whole entry): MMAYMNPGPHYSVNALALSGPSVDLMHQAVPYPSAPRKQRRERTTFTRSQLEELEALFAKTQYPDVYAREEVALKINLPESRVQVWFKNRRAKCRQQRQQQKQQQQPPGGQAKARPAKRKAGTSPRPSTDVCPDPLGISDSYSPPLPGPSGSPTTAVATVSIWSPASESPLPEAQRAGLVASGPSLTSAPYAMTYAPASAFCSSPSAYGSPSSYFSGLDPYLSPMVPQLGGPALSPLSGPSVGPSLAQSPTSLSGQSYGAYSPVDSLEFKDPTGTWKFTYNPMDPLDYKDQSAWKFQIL
# Chain of ELF4 (Q99607 whole entry): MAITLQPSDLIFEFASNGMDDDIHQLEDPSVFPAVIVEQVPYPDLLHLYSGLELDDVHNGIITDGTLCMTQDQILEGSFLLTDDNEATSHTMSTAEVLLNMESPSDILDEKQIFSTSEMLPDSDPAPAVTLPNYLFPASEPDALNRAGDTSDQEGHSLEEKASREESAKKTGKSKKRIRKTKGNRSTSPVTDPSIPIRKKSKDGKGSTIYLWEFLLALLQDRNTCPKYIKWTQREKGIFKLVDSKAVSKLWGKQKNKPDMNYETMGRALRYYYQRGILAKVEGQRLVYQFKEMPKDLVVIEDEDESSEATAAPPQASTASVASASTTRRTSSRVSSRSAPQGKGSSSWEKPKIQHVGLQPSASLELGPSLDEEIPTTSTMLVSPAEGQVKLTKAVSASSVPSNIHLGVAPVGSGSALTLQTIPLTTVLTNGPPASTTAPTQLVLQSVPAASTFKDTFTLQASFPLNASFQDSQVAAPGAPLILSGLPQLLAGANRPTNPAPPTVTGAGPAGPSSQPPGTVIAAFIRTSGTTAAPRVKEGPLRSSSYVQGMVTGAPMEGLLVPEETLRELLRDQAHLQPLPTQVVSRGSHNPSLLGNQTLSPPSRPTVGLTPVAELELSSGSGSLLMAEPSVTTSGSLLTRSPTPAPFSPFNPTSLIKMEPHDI
# Chain of ETV1 (P50549 whole entry): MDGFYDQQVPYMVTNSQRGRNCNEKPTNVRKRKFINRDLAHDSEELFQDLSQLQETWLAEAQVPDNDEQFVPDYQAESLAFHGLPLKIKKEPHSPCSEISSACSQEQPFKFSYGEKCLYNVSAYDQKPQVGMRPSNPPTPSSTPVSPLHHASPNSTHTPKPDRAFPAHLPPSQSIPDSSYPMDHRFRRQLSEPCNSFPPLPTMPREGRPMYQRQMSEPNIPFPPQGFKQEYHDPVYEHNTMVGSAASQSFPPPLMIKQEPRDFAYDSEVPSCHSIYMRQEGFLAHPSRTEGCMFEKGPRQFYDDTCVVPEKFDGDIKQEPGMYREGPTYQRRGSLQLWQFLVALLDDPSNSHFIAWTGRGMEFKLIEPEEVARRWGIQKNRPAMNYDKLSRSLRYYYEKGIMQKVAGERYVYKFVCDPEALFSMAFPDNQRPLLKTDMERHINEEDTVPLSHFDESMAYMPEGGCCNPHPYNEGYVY
# Chain of ETV5 (P41161 whole entry): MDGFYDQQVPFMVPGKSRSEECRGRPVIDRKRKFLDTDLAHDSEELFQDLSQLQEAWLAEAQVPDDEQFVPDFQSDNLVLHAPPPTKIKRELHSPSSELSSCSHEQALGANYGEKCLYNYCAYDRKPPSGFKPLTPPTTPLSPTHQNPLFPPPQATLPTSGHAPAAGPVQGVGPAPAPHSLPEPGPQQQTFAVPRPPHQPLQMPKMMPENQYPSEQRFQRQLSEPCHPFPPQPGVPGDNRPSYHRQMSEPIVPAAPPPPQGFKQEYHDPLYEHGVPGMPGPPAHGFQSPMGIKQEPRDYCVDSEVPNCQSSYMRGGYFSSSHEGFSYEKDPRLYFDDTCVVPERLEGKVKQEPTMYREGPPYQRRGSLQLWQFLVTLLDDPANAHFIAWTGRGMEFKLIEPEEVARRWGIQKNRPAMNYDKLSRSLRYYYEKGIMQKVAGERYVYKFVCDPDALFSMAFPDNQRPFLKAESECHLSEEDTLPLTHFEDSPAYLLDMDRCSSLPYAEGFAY
# Chain of ELF1 (P32519 whole entry): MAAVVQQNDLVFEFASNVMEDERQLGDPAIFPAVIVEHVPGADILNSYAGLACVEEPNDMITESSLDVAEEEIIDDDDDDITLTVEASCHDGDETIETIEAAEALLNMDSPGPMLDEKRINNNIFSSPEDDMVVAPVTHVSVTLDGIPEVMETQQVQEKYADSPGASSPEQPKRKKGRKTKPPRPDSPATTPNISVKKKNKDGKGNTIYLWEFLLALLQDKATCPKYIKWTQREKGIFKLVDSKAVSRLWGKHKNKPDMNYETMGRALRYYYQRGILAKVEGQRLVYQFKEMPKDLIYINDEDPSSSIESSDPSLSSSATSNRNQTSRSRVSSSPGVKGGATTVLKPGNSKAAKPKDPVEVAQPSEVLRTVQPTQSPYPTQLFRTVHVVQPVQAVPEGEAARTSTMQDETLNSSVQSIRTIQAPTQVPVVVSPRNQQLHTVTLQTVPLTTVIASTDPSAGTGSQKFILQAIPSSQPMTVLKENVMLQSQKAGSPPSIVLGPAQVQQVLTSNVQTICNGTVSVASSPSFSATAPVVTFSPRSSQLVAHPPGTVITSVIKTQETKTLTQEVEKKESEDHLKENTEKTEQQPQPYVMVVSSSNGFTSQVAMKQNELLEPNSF
sequence,measurement,setting,value
CCCTAC,binding signal,FLI1,"1.5 fold enrichment (6-mer frequency, TF over GST control)"
same,binding signal,ELK1,"1.49 fold enrichment (6-mer frequency, TF over GST control)"
same,binding signal,GABPA,"1.33 fold enrichment (6-mer frequency, TF over GST control)"
same,binding signal,ERG,"1.33 fold enrichment (6-mer frequency, TF over GST control)"
same,binding signal,ELF1,"1.4 fold enrichment (6-mer frequency, TF over GST control)"
same,binding signal,EHF,"1.33 fold enrichment (6-mer frequency, TF over GST control)"
same,binding signal,SPI1,"1.36 fold enrichment (6-mer frequency, TF over GST control)"
same,binding signal,SPIB,"1.25 fold enrichment (6-mer frequency, TF over GST control)"
same,binding signal,ELK3,"1.65 fold enrichment (6-mer frequency, TF over GST control)"
same,binding signal,FEV,"1.46 fold enrichment (6-mer frequency, TF over GST control)"
same,binding signal,ETV5,"1.43 fold enrichment (6-mer frequency, TF over GST control)"
same,binding signal,HSF1,"1.13 fold enrichment (6-mer frequency, TF over GST control)"
same,binding signal,SPIC,"1.45 fold enrichment (6-mer frequency, TF over GST control)"
same,binding signal,ELF4,"1.47 fold enrichment (6-mer frequency, TF over GST control)"
same,binding signal,ELK4,"1.53 fold enrichment (6-mer frequency, TF over GST control)"
same,binding signal,ETV2,"1.22 fold enrichment (6-mer frequency, TF over GST control)"
same,binding signal,ELF3,"1.48 fold enrichment (6-mer frequency, TF over GST control)"
same,binding signal,CRX,"1.19 fold enrichment (6-mer frequency, TF over GST control)"
same,binding signal,ETV1,"1.46 fold enrichment (6-mer frequency, TF over GST control)"
